Data on 8 compounds can be found in PubChem BioAssay (NCI).

About 83,000 compounds went through this panel and 20% of them were active in at least one assay; those are over-represented in the sample as a whole.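 Testing used 96-well plates and a 48-hour single-concentration exposure. Example: -40 means 40% of the starting cells died.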 Values without a mark were called inactive. Calls of active or inactive are those of the source. How the source made its calls: active means growth percent below 10; inactive means the rest.

Some test systems named below: SR leukemia; OVCAR-8 ovarian; OVCAR-5 ovarian; OVCAR-4 ovarian; SK-OV-3 ovarian; IGROV1 ovarian; OVCAR-3 ovarian; HS 578T breast; NCI/ADR-RES ovarian; T-47D breast; BT-549 breast; MDA-MB-435 melanoma; SW-620 colon; MCF7 breast; HCT-116 colon; HCC-2998 colon; KM12 colon; RPMI-8226 leukemia.
Common to all, as to test: NCI-60 one-dose screen, 48 h (100 = growth as untreated, 0 = no growth, -100 = all killed)
What all share (conditions): 10 µM unless noted

Turning to `Cc1nn(-c2ccccc2)c2nc(CCl)[nH]c(=O)c12`, the growth in the experiment on SR leukemia was 39.8%; in the experiment on OVCAR-8 ovarian, 102%; in the experiment with OVCAR-5 ovarian, 112%; with OVCAR-4 ovarian, 110%; with SK-OV-3 ovarian, 122%; in the experiment on IGROV1 ovarian, 97.4%. In addition, the growth with OVCAR-3 ovarian was 90.9%; in the experiment with HS 578T breast, 120%; in the experiment on NCI/ADR-RES ovarian, 105%; with T-47D breast, 66%; in the experiment on BT-549 breast it was 100%; in the experiment with MDA-MB-435 melanoma, 97.9%. The growth in the experiment with SW-620 colon was 85.1%; in the experiment on MCF7 breast it was 16.4%; in the experiment with HCT-116 colon, 24.9%; in the experiment with HCC-2998 colon it was 108%; in the experiment with KM12 colon it was 53.3%.
Regarding `Cc1cc(F)cc(NS(=O)(=O)c2ccc(-c3cnc(C4CC4)o3)cc2)c1`, the growth with SR leukemia was 27.5%; in the experiment with OVCAR-8 ovarian it was 35.8%; in the experiment on OVCAR-5 ovarian, 43%; in the experiment on OVCAR-4 ovarian, 49.6%; in the experiment with SK-OV-3 ovarian it was 58.2%; with IGROV1 ovarian, 32.4%. Further, the growth is -10.1% (active) in the experiment with OVCAR-3 ovarian; 34.1% in the experiment with HS 578T breast; 6.6% (active) in the experiment on NCI/ADR-RES ovarian; 26.7% with T-47D breast; 48.8% with BT-549 breast; -20.9% (active) in the experiment with MDA-MB-435 melanoma. In addition, the growth in the experiment on SW-620 colon is 24.7%; with MCF7 breast, 21.4%; in the experiment with HCT-116 colon it was 19.5%; with HCC-2998 colon, 24.9%; in the experiment with KM12 colon, 18.3%.
On to `CC1OC(O[C@@H]2[C@H](O)C(CO)OC(O[C@H]3COC(O[C@H]4CC[C@]5(C)[C@H]6CC[C@]78OC[C@@]9(CC[C@](C)(C=O)C[C@H]97)C(=O)C[C@@]8(C)[C@]6(C)CC[C@H]5C4(C)C)[C@@H](O)[C@@H]3O)[C@H]2OC2OC[C@@H](O)[C@@H](O)[C@@H]2O)[C@@H](O)[C@@H](O)[C@H]1O` (stereo partly specified), for which the growth is 8.86% (active) with SR leukemia; 101% with RPMI-8226 leukemia; 91.9% in the experiment with OVCAR-8 ovarian; 110% in the experiment on OVCAR-5 ovarian; 86.8% in the experiment on SK-OV-3 ovarian; 94.8% in the experiment on IGROV1 ovarian. The growth with OVCAR-3 ovarian is 105%; in the experiment with HS 578T breast, 103%; with NCI/ADR-RES ovarian, 95.2%; with T-47D breast it was 81.3%; in the experiment on BT-549 breast it was 104%; in the experiment on MDA-MB-435 melanoma it was 105%. Further, the growth in the experiment on SW-620 colon is 104%; in the experiment with MCF7 breast it was 87.7%; in the experiment with HCT-116 colon it was 89.1%; in the experiment with KM12 colon, 97%.
As for `C#C[C@]1(O)CC[C@H]2[C@@H]3CC=C4c5sc(C6CC6)nc5CC[C@]4(C)[C@H]3CC[C@@]21C`, the growth in the experiment with SR leukemia is 46.5%; in the experiment on OVCAR-8 ovarian, 88.3%; in the experiment with OVCAR-5 ovarian, 85.7%; in the experiment on OVCAR-4 ovarian, 107%; with SK-OV-3 ovarian, 116%; in the experiment on IGROV1 ovarian, 97.9%. The growth in the experiment on OVCAR-3 ovarian was 89.2%; in the experiment with HS 578T breast it was 68.1%; in the experiment on NCI/ADR-RES ovarian, 84.6%; in the experiment with T-47D breast, 73.8%; with BT-549 breast, 90.5%; with SW-620 colon it was 91.2%. Further, the growth with MCF7 breast was 64.7%; with HCT-116 colon it was 71.4%; in the experiment on HCC-2998 colon, 83.6%; with KM12 colon, 57.4%.
In the case of `C=C(C)C(=O)O[C@H]1C[C@@]2(C)OC(=CC2=O)[C@H](C)[C@H](O)[C@H]2OC(=O)C(=C)[C@@H]21`, the growth was 38.1% in the experiment on SR leukemia; 27.1% in the experiment with RPMI-8226 leukemia; 71.9% with OVCAR-8 ovarian; 98.6% in the experiment on OVCAR-5 ovarian; 89.7% in the experiment on SK-OV-3 ovarian; 69.7% in the experiment with IGROV1 ovarian. In addition, the growth with OVCAR-3 ovarian is 20.1%; with HS 578T breast, 95.4%; in the experiment on NCI/ADR-RES ovarian, 84.1%; with T-47D breast, 22.2%; in the experiment on BT-549 breast, 68.9%; with MDA-MB-435 melanoma it was 76.3%. The growth in the experiment with SW-620 colon was 17.3%; in the experiment with MCF7 breast it was 22.1%; in the experiment with HCT-116 colon, 33.4%; with HCC-2998 colon, 114%; with KM12 colon it was 84.1%.
With `C=C(C)C(=O)O[C@H]1C[C@@]2(C)OC(=CC2=O)/C(CO)=C\[C@H]2OC(=O)C(=C)[C@H]12`, the growth is -38.5% (active) in the experiment on SR leukemia; -25.6% (active) in the experiment on RPMI-8226 leukemia; 8.5% (active) with OVCAR-8 ovarian; -56.5% (active) in the experiment with OVCAR-5 ovarian; 81.6% in the experiment with SK-OV-3 ovarian; -36% (active) in the experiment with IGROV1 ovarian. Also, the growth with OVCAR-3 ovarian was -93.6% (active); with HS 578T breast it was 17.2%; in the experiment with NCI/ADR-RES ovarian, 11.6%; in the experiment on T-47D breast it was -5.88% (active); with BT-549 breast, -7.7% (active); in the experiment with MDA-MB-435 melanoma, -71% (active). Besides, the growth in the experiment with SW-620 colon was -61.3% (active); in the experiment with MCF7 breast, -7.53% (active); in the experiment with HCT-116 colon, -53.7% (active); in the experiment on KM12 colon, -8.61% (active).
`NC(=O)c1c(NC(=O)c2cccc(C(F)(F)F)c2F)sc2c1CCC(=O)C2`: the growth in the experiment with SR leukemia was 18.7%; with RPMI-8226 leukemia it was -5.06% (active); with OVCAR-8 ovarian, 18.3%; with OVCAR-5 ovarian it was 15.6%; in the experiment on SK-OV-3 ovarian, 77.2%; in the experiment on IGROV1 ovarian, 23.7%. The growth in the experiment with OVCAR-3 ovarian was 11.6%; in the experiment on HS 578T breast, 33.9%; in the experiment on NCI/ADR-RES ovarian, 11%; in the experiment on T-47D breast, 11.8%; in the experiment on BT-549 breast, 11.4%; in the experiment with MDA-MB-435 melanoma, 12.3%. The growth was 2.94% (active) in the experiment with SW-620 colon; 6.11% (active) in the experiment with MCF7 breast; 7.49% (active) in the experiment with HCT-116 colon; 44.1% in the experiment on HCC-2998 colon; 7.39% (active) with KM12 colon.
As to `Clc1ccc(-c2csc(N/N=C/c3nc4ccccc4n3C3CC3)n2)cc1`, the growth is 96.6% with SR leukemia; 100% in the experiment on RPMI-8226 leukemia; 99% with OVCAR-8 ovarian; 99.7% with OVCAR-5 ovarian; 108% in the experiment with SK-OV-3 ovarian; 111% with IGROV1 ovarian. The growth was 106% in the experiment on HS 578T breast; 102% with NCI/ADR-RES ovarian; 111% in the experiment with T-47D breast; 103% in the experiment on BT-549 breast; 98.9% in the experiment on MDA-MB-435 melanoma; 107% in the experiment with SW-620 colon. Besides, the results for the growth with MCF7 breast, in the experiment with HCT-116 colon and with HCC-2998 colon were 94.2%, 96.3% and 105%, respectively.
